About 250 (12%) of roughly 2,000 compounds were called active. For the sample, actives were picked, then their nearest neighbours and some compounds at random. Values without a mark were called inactive. Cut-off read from the data, not from the text of the source: active = hERG blockade below about -20% or above about 20%; inactive = in between.
What follows are compounds tested against Voltage-gated inwardly rectifying potassium channel KCNH2 (Homo sapiens) (UniProt Q12809) (assay: modulators of KCNH2 ion channel function, cellular (AID 376;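 note: 0% = buffer alone and 100% = reference blocker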)). Conditions: hERG-expressing cells, channel activity single-concentration screen; concentration not given here.
Sequence of Voltage-gated inwardly rectifying potassium channel KCNH2 (Homo sapiens) (Q12809 whole entry, looked up): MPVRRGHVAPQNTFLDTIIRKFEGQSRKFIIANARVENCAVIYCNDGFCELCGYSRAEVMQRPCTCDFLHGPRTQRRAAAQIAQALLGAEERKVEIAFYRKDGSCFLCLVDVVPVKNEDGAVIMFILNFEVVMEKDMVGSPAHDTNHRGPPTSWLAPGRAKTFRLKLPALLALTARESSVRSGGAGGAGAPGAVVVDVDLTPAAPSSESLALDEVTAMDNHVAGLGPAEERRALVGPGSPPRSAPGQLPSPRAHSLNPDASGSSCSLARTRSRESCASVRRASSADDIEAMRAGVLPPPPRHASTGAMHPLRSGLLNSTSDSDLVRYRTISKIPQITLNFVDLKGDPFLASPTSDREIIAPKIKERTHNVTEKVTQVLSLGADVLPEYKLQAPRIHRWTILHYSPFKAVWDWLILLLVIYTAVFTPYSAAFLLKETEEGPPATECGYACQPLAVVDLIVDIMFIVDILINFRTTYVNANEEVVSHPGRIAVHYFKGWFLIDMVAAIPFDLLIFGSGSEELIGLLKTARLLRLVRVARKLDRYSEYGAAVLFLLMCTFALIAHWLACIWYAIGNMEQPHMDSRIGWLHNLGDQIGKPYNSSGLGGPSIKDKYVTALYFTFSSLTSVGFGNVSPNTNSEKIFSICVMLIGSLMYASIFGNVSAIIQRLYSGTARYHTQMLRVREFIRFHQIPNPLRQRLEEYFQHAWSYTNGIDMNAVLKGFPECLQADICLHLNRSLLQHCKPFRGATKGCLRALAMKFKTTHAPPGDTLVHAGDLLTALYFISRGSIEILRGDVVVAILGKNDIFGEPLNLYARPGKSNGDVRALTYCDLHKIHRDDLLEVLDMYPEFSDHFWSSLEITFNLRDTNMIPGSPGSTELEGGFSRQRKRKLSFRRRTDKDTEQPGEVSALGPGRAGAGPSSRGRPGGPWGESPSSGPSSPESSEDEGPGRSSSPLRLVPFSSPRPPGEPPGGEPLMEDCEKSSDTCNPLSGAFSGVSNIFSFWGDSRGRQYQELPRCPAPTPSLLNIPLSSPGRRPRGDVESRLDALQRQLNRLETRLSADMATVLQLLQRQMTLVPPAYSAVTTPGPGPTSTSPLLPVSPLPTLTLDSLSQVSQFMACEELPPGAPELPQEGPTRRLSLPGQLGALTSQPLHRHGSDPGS

Structure (SMILES)	hERG blockade
OCCNC1c2cc(Cl)ccc2-c2c(Cl)cc(Cl)cc21 (stereo not drawn)	46.9% (active)
CC1OC(CC(=O)O)Cc2c1c(O)c1c(O)cc(-c3cc(=O)c4c(=O)c5c(c(=O)c=4c3=O)CC(CC(=O)O)OC5C)c(O)c1c2O (stereo not drawn)	14.9%
Clc1ccccc1NN(Cc1ccncc1)c1ccccc1Cl	9.21%
O=C(O)CN(CCN(CC(=O)O)CC(=O)O)CC(=O)O.[Cu+2]	1.62%
OCCNc1ncnc2nc[nH]c12	3.32%
CN=C(N)N=C(N)Nc1cc2ccccc2c2ccccc12	-54.4% (active)
C[N+]1(CCN=C=NC2CCCCC2)CCOCC1	4.24%
N=c1ccn2c(n1)OC1C(OP(=O)(O)O)C(CO)OC12 (stereo not drawn)	-24.7% (active)
CN(C)CCCCN1CCc2c(n(C)c3ccccc23)C1=O	-2.05%
O=C1Oc2ccccc2C(=O)C1=CN1C(=O)NC(=Cc2ccccc2O)C1=O	10.5%
C(=NNc1nnc2c(n1)[nH]c1ccccc12)c1cccnc1	9.9%
O=C(O)c1ccc(CNCc2ccccc2)cc1	-8.86%
NCC1OC(n2cnc3c(=O)[nH]c(N)nc32)C(O)C1O (stereo not drawn)	5.66%
O=C(O)c1ccc(C(=O)O)c2c(C(=O)O)ccc(C(=O)O)c12	-5.21%
CC(CS(=O)(=O)Cc1ccccc1)C(N)=O (stereo not drawn)	3.43%
CC1(C)SC2C(NC(=O)C3(N)CCCCC3)C(=O)N2C1C(=O)O (stereo not drawn)	-8.47%
CC(CCC(=O)O)C(=O)O (stereo not drawn)	2.86%
O=C(O)C=CC=Cc1ccc2c(c1)OCO2	-8.5%
CN(C)CCCn1cnc2cc(Cl)c(Cl)cc21	5.34%
CC(=NNS(=O)(=O)c1ccc(C)cc1)P(=O)(O)O	15.5%
CC(C)(C)c1ccc(NS(=O)(=O)c2ccc(N)cc2)cc1	-2.98%
O=C(CSc1ncnc2nc[nH]c12)c1ccccc1	-4.94%
OCC1OC(O)C(N=Cc2ccc3c(c2)OCO3)C(O)C1O (stereo not drawn)	-14.8%
Nc1ccc(S(=O)(=O)Nc2cnc3ccccc3n2)cc1	8%
CC(=N[O-])C(C)=N[O-].CC(=N[O-])C(C)=N[O-].[CH2-]CCN1CCOCC1.[Co].c1ccncc1	17.9%
O=C1C2C3C=CC(C2C(=O)N1CN1CCSCC1)C1C2C(=O)N(CN4CCSCC4)C(=O)C2C31 (stereo not drawn)	7.62%

Structure (SMILES)	hERG blockade
CC1(CC(=O)O)OC2CCCCCC2O1 (stereo not drawn) (tested in a mixture with another compound)	1.56%
O=C(O)c1c[nH]c2cc(OCc3ccccc3)ccc2c1=O	6.26%
NC(CCc1ccccc1)(C(=O)O)c1ccccc1 (stereo not drawn)	-9.5%
C[N+](C)(C)c1nc(N)nc2c1ncn2C1OC(CO)C(O)C1O (stereo not drawn)	13.1%
O=C(O)CCc1ccc(-c2ccccc2)[nH]1	-28.1% (active)
c1cncc(CNCc2cccnc2)c1	5.77%
Cc1cc(Cc2c(C)c(C)c(Cc3cc(C)cc(C(C)(C)C)c3O)c(C)c2C)c(O)c(C(C)(C)C)c1	1.65%
O=C(O)CSc1ccc([N+](=O)[O-])cc1[N+](=O)[O-]	2.18%
CCC(N)(C(=O)O)C(C)C (stereo not drawn)	-13.5%
O=C(O)c1cccc(S(=O)(=O)NCCO)c1	-15.6%
Cc1ccc2ccccc2c1CSc1nc(N)nc2c1ncn2CC(C)C	13.9%
CC(CCC(=O)O)(c1ccc(O)cc1)c1ccc(O)cc1	4.36%
CC(C)CC(N)C(=O)O (stereo not drawn)	6.02%
O=C(Nc1c[nH]c(=O)[nH]c1=O)Oc1ccccc1	-11%
CCC12CCCN3CCc4c(n(c5ccccc45)C(=O)C1)C32 (stereo not drawn)	37.7% (active)
CN1CCN(CC(=O)N2c3ccccc3Sc3cc4ccccc4cc32)CC1	52.7% (active)
Cc1nc(CN2CCCCC2)c(O)c(=O)[nH]1	-28.2% (active)
Oc1cc(CN2COc3ccccc32)c(O)cc1CNC1CCCCC1	6.98%
CC1(CCOCc2ccccc2)NC(=O)NC1=O (stereo not drawn)	-3.15%
Cc1cccc(CNc2ncnc3[nH]ncc23)c1	-7.57%
NNC(=O)c1ccc(OCc2nc3ccccc3[nH]2)cc1	0.772%
CN(Cc1cc(Cl)cc(Cl)c1O)Cc1c(O)ccc2ccccc12	10.9%
Cc1cc(N2CCOCC2)nc2ccc(Cc3ccc4nc(N5CCOCC5)cc(C)c4c3)cc12	42.1% (active)
Cc1ccc(CN2CCN(Cc3ccc(C)o3)C(C)C2)o1 (stereo not drawn)	0.417%
Cc1ccc(S(=O)(=O)Oc2cc(N)c3c(n2)CCC3)cc1	-21.4% (active)
COc1cc(C(=O)O)c([N+](=O)[O-])c(OC)c1OC	23.9% (active)

Structure (SMILES)	hERG blockade
Clc1ccc(-c2nnc(-c3cccc4ccccc34)o2)cc1Cl	-2.83%
CC(CCN)(CCN)[N+](=O)[O-]	-18.2%
O=C(O)c1cc(N=Cc2ccccc2O)cc(C(=O)O)c1	-2.64%
FC(F)(F)c1nc(SCc2ccc(Cl)cc2)n[nH]1	4.58%
c1ccc(-c2ccc(-c3ccc(C4=NCCN4)cc3)o2)cc1	134% (active)
NC(N)=NC(N)=Nc1ccccc1 (tested in a mixture with another compound)	-3.28%
Nc1ccn(C2OC(COP(=O)(O)O)C(O)C2O)c(=O)n1 (stereo not drawn)	-9.61%
Nc1nc(SCc2ccccc2)c2ncn(Cc3ccccc3)c2n1	-3.09%
O=C(NCCO)c1ccc(Cl)cc1	5.8%
NC1C2C(CC(=O)O)OCC=C3CN4CCC1(C(=O)C(=O)O)C4CC32 (stereo not drawn)	13%
Nc1ncnc2nc[nH]c12.Nc1ncnc2nc[nH]c12.[Cl][Pt]([Cl])([Cl])[Cl]	0.497%
O=C(O)CCc1nc(-c2ccccc2-n2cccc2)no1	5.65%
O=C(O)CNc1ccc(C(=O)O)cc1	1.76%
NS(=O)(=O)c1ccc(N=Nc2ccc(O)c(C(=O)O)c2)cc1	-6.41%
CCC1(O)C(=O)OCc2c1cc1n(c2=O)Cc2cc3c(CN(C)C)c(O)ccc3nc2-1 (stereo not drawn)	21.4% (active)
CCOc1ccc2nc3cc(N=Nc4ccc(N)nc4N)ccc3c(N)c2c1	19.7%
CN(C)CCN(c1ccccn1)c1ccccn1	-15.1%
c1cncc(CNc2ncn[nH]2)c1	-6.56%
Nc1ccccc1N=Nc1c(S(=O)(=O)O)cc2cc(S(=O)(=O)O)cc(O)c2c1O	21.5% (active)
CC(C[n+]1ccccc1)=NN=C(N)N	12.9%
Oc1ccc(Cl)cc1Sc1cc(Cl)ccc1O	36.8% (active)
N=C(N)SC(c1ccccc1)c1ccccc1	22.5% (active)
CN(C)CC(C)(C)CN1c2ccccc2Sc2ccccc21	22.5% (active)
Nc1nc(N)c2[nH]c(CNc3ccc(C(=O)O)cc3)nc2n1	16.1%
O=S(=O)(O)n1ccnc1 (tested in a mixture with another compound)	-15.4%
Cn1cnc([N+](=O)[O-])c1SCC(=O)O	2.91%

Structure (SMILES)	hERG blockade
c1ccc(SCCc2ccncc2)cc1	5.61%
O=C(O)CSC1=NCCN1	-1.36%
O=C(Oc1ccc2c(c1)CN(Cc1ccccc1)CO2)c1ccccc1	13%
C[N+]1(C)CCOC(O)(c2ccccc2)C1 (stereo not drawn)	17.7%
CC(OP(=O)(O)O)C(N)C(=O)O (stereo not drawn)	-6.12%
Cc1noc(NC(=O)Nc2ccccc2F)c1C#N	2.22%
O=C1Nc2ccccc2C1=Nc1ccc(S(=O)(=O)Nc2nccs2)cc1	-2.12%
Cc1ccc2nc(NN=Cc3cccc(C)n3)cc(C)c2c1	26.3% (active)
COc1ccc(NCc2c(O)ccc3ccccc23)cc1	-7.42%
CC(NC(=O)c1ccccc1)(C(=O)O)C(=O)O	-6.84%
COc1cccc(CSCC(=O)O)c1	3.08%
CN(C)CCCN1c2ccccc2Sc2ccc3ccccc3c21	112% (active)
O=C(O)CCSc1ncnc2nc[nH]c12	2.65%
CCOC(=O)Nc1nc(-c2ccccc2)c(C)s1	18.9%
O=C1c2cc([N+](=O)[O-])ccc2-c2ccc3c4ccc5c6c(ccc(c7ccc1c2c73)c64)C(=O)c1cc([N+](=O)[O-])ccc1-5	12.2%
CC(C)(C)c1ccc(OCC(=O)O)c(Cl)c1	-5.3%
Cc1ccc(S(=O)(=O)NC(CO)C(=O)O)cc1 (stereo not drawn)	23.3% (active)
CSc1nc(C)cc(Nc2ccc(O)c(CN3CCCCC3)c2)n1	14.8%
c1ccc(CN2COc3c(ccc4c5c(ccc34)CN(Cc3ccccc3)CO5)C2)cc1	-6.83%
NCCSCc1ccccc1Cl	6.42%
O=c1[nH]c(SCc2cccc([N+](=O)[O-])c2)nc2nc[nH]c12	7.87%
C[N+](C)(C)CCN[N+]1(C)CCCc2ccccc21 (stereo not drawn)	13.2%
CN1CCN(CCCN2c3ccccc3Sc3ccc(C(F)(F)F)cc32)CC1	29.9% (active)
O=[N+]([O-])c1ccc2ncccc2c1CCc1c([N+](=O)[O-])ccc2ncccc12	2.28%
[O-][N+](CCO)(CCO)c1ncnc2nc[nH]c12	13%
